D1 agonist = activates the human D1 dopamine receptor; activation, % at 2 µM; 360,000 compounds, 1% hits; P21728; HEK293 T-REx D1 cells, calcium flux, agonist mode; in the data active means activation above about 30%
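Tetracycline-induced HEK293 TREx D1 cells, force-coupled to calcium signalling, were dye-loaded with a no-wash calcium kit. Compound was pin-added after a 10 s baseline. Fluorescence was read kinetically at 1 cycle/s for 180 s, with calcium rises flagged as agonism.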
D1 PAM = human D1 dopamine receptor positive modulation | P21728 | HEK293 TREx D1 cells, calcium flux, dopamine EC20 potentiation | 360,000 compounds, 0.036% hits | potentiation, % at 10 µM; in the data active means potentiation above about 30%
TRHR agonist-1 = activates the human TRH receptor | activation, % at 2 µM | AID 493084 | TRHR cells, calcium flux fluo-8, FDSS agonist mode | 360,000 compounds, 0.18% hits | P34981; in the data active means activation above about 30%
Target sequence (P34981 whole entry, looked up): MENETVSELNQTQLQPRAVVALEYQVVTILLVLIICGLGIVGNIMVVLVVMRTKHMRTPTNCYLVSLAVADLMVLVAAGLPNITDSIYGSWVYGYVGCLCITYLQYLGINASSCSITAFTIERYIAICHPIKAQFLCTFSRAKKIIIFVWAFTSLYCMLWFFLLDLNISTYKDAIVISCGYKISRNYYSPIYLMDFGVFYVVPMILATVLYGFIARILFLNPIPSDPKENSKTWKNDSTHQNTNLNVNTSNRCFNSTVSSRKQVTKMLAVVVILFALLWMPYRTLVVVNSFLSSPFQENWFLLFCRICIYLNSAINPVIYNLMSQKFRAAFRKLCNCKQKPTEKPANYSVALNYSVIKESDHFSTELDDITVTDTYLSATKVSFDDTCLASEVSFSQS
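Steps: seed TRHR cells overnight; add fluo-8 no-wash Ca dye, RT 30 min–1.5 h; record 10 s baseline; pin-transfer compounds; monitor fluorescence 1 cycle/s for the agonist window. Calcium increases flag candidate agonists.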
TRHR enhancer-1 = TRH receptor (human) allosteric enhancement; 360,000 compounds, 0.66% hits; enhancement, % at 2 µM; P34981; TRHR cells, fluo-8 calcium fluorescence, EC20 TRH enhancement; AID 493056; in the data active means enhancement above about 30%
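Enhancer read-out: after compound pinning and an initial kinetic agonist-mode read, an EC20 of TRH (10 nM final) was injected and fluo-8 calcium signal (Ex 480/Em 530) followed at 1 s/cycle for 100 cycles in TRHR-expressing cells.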
D1 antag = human D1 dopamine receptor antagonism | HEK293 TREx D1 cells, calcium flux, dopamine EC80; active compounds read low | activity change, negative = inhibition, % at 10 µM | P21728 | 360,000 compounds, 3.2% hits | AID 504652; in the data active means activity change below about -30%
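Kinetic fluorescence of a calcium dye serves as the read-out. D1-expressing Hek293 Trex cells, induced overnight at 30 C, are exposed to compound for 180 s before an EC80 dopamine addition, then read 180 s further.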
TRHR enhancer-2 = confirmation of human TRH receptor allosteric enhancers; TRH receptor cell assay, enhancer confirmation qHTS; 970 tested, under 10 active; activity change, negative = inhibition, % at 46.1 µM; AID 493076; shares compounds with TRHR enhancer-1;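 further: compound effect scored on response to added TRH at EC20 of 10 nM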
TRHR agonist-2 = confirmation of human TRH receptor agonists; shares compounds with TRHR enhancer-1; TRHR-expressing cells, agonist activation read-out; Potency, µM (highest dose often 46.1 µM), hits mostly activators; 970 compounds, 8% hits; further: nearly all actives have a fitted effect of over 75% in size
Each line names hits and unclear results; the compound was inactive in the other large screens (follow-up assays come after a bar, where shown). This is a sample that favours compounds with a hit; in the whole collection about 4.7% have one here. Unless noted, the call rests on the fitted dose curve; in most records, active means well fitted curve in the direction sought with a large enough effect; inconclusive means small, poorly fitted or top-dose-only effect, or another doubt; inactive means no such curve, though single readings can be large; an effect the other way counts as inactive or inconclusive.

O=C(NC1CC(=O)N(c2ccccc2)C1)c1ccc(S(=O)(=O)N2CCOCC2)cc1 (configuration not stated)	none (no result: D1 antag)
O=C(CCCCn1c(=O)c2ccccc2n(Cc2ccccc2F)c1=O)NCc1ccccc1Cl	none
COc1cc(/C=C2\SC(=S)N(NC(=O)c3ccc(O)c(OC)c3)C2=O)ccc1O	D1 agonist 73.3, TRHR agonist-1 45.2 | TRHR enhancer-2 inactive | TRHR agonist-2 inconclusive
COc1ccccc1NC(=S)N(Cc1cccs1)C1CCCC1	none
COc1cccc(/C=C2\SC(=S)N(C(C)C(=O)NC3C=CS(=O)(=O)C3)C2=O)c1 (configuration not stated)	TRHR enhancer-1 50 | TRHR enhancer-2 inactive | TRHR agonist-2 inactive
COc1cccc(C(=O)Nc2ccccc2-c2ccccc2)c1	none
O=C(Cc1cccs1)N=Nc1c(O)[nH]c2ccc(Br)cc12	none
COc1ccc(C(=O)NCc2nnnn2-c2ccc(C)c(C)c2)cc1	TRHR enhancer-1 67.7 | TRHR enhancer-2 inactive | TRHR agonist-2 inactive
COc1cnc(-c2ccccc2)nc1Oc1cccc(C)c1	TRHR enhancer-1 59.2 | TRHR enhancer-2 inactive | TRHR agonist-2 inactive
Cc1cccc(CN2CCC(C(=O)Nc3cccc(-c4cccc(F)c4)c3)CC2)n1	none
CC1=C(C(=O)OCC(C)C)C(c2cc3c(cc2Br)OCO3)NC(=O)N1C (configuration not stated)	TRHR enhancer-1 53 | TRHR enhancer-2 inactive | TRHR agonist-2 inconclusive
CCc1ccc2nc(/N=C(\N)NC(=O)c3ccccc3)nc(C)c2c1	TRHR enhancer-1 45 | TRHR enhancer-2 inactive | TRHR agonist-2 inactive
CC(C)(C)c1ccc2c(c1)N(CC(=O)O)C(=O)CO2	none
Cc1ccc(C)c(NC(=O)C[n+]2ccccc2)c1	TRHR enhancer-1 65 | TRHR enhancer-2 inactive | TRHR agonist-2 inactive
Cc1ccc(NC(=O)CC(C)S(=O)(=O)c2ccc3c(c2)NC(=O)CO3)c(C)c1 (configuration not stated)	none
CCOC(=O)c1c(NC(=O)Cn2c(C)nc3ccccc32)sc2c1CCC2	TRHR enhancer-1 60.1 | TRHR enhancer-2 inactive | TRHR agonist-2 inactive
CC(C)CCNC(=O)CCn1c(=S)oc2ccccc21	TRHR enhancer-1 53 | TRHR enhancer-2 inactive | TRHR agonist-2 inactive
COCCCNC(=S)N1CCN(c2nc(-c3ccc(F)cc3)cs2)CC1	none
COc1ccc2cc(CNc3ccc(C)cc3)c(=O)n(CC(=O)Nc3cccc(C(F)(F)F)c3)c2c1	none
Cc1ccc(N2CC(O)Cn3c2nc2c3c(=O)[nH]c(=O)n2C)cc1 (configuration not stated)	none
CCOC(=O)C1=C(CS(=O)(=O)c2ccc(C)cc2)NC(=O)NC1c1ccc(C(C)C)cc1 (configuration not stated)	none
CCOC(=O)c1[nH]cnc1C(=O)Nc1ccc(C)cc1	TRHR enhancer-1 51 | TRHR enhancer-2 inactive | TRHR agonist-2 inactive
Cc1ccccc1Nc1nc(N)nc(COC(=O)CC2CC3CCC2C3)n1 (configuration not stated)	TRHR enhancer-1 51 | TRHR enhancer-2 inactive | TRHR agonist-2 inactive
COc1ccc(-c2noc(COc3ccc4ccccc4c3Br)n2)cc1OC	none
CCCc1cc(C(=O)NNC(=S)NCC)c2ccccc2n1	none
CCCCOc1ccc(C(=O)NCC(=O)NCCOc2ccccc2OC)cc1	TRHR enhancer-1 74 | TRHR enhancer-2 inactive | TRHR agonist-2 inactive
Cc1ccc(C)c(CS(=O)(=O)c2cn(CC(=O)N(C(C)C)C(C)C)c3ccccc23)c1	none
Cc1ccc(NC(=O)CCCc2nnc3n(C)c(=O)c4sccc4n23)cc1C	none
Cc1cccc(-n2ncc3c(NCCN4CCOCC4)ncnc32)c1	none
C=C1C(=O)O[C@H]2[C@H]1[C@@H](O)CC(=C)[C@@H]1CC(=O)[C@@H](C)[C@H]21	TRHR enhancer-1 52 | TRHR enhancer-2 inactive | TRHR agonist-2 inactive
O=c1oc2ccccc2c(NC2CCCCC2)c1NS(=O)(=O)c1ccc(F)cc1	none
CCCNC(=O)c1nc(C)n(-c2cc(Cl)ccc2Cl)n1	TRHR enhancer-1 64 | TRHR enhancer-2 inactive | TRHR agonist-2 inactive
COc1ccccc1NC(=O)Cn1c(=O)n(CCc2ccccc2)c(=O)c2sc3ccccc3c21	none
Cc1cc([N+](=O)[O-])ccc1NC(=O)c1ccco1	TRHR enhancer-1 46.0 | TRHR enhancer-2 inactive | TRHR agonist-2 inactive
CCCNC(=O)c1nc(C)n(-c2cc(Cl)cc(Cl)c2)n1	none
Cc1ccccc1NC(=S)N(CCN(C)C)C(C)c1cccnc1 (configuration not stated)	TRHR enhancer-1 43.1 | TRHR enhancer-2 inactive | TRHR agonist-2 inactive
COc1ccc(CNC(=O)CN(C(=O)c2snc(C(N)=O)c2N)c2ccc(OC)c(OC)c2)cc1	none
COc1ccc(-c2noc(CCCC(=O)NC3CCCCC3)n2)cc1OC	none
O=C(NCc1ccccc1)c1noc2c1CCCCC2	none
COc1ccccc1C1(O)CCN(C(=O)c2cccs2)CC1	TRHR enhancer-1 46 | TRHR enhancer-2 inactive | TRHR agonist-2 inactive
N#Cc1nc(COc2ccccc2)oc1NCCCn1ccnc1	TRHR enhancer-1 57.0, D1 antag -32.8 | TRHR enhancer-2 inactive | TRHR agonist-2 inactive
NCCSc1c(-c2ccc(F)cc2)[nH]c2ccccc12	TRHR enhancer-1 44.7 | TRHR enhancer-2 inactive | TRHR agonist-2 inconclusive
CCOC(=O)c1c(C)n(-c2ccccc2)c2ccc(O)cc12	TRHR enhancer-1 46, D1 antag -70 | TRHR enhancer-2 inactive | TRHR agonist-2 inactive
COc1ccc(CCn2c3c(c(=O)[nH]c2=O)C(NC(=O)c2ccc(C(C)(C)C)cc2)(C(F)(F)F)C(=O)N3)cc1OC (configuration not stated)	none
Cc1ccc2c(CNCc3cccc(Cl)c3)c(C(=O)O)n(Cc3ccc(F)cc3Cl)c2c1	none
CCn1ccc2cc(S(=O)(=O)N3CCC(C(=O)NCc4ccc(OC)cc4)CC3)ccc21	none
COc1ccc(Cl)cc1S(=O)(=O)NC(C)C(=O)NCCCn1ccnc1 (configuration not stated)	TRHR enhancer-1 67 | TRHR enhancer-2 inactive | TRHR agonist-2 inactive
CCOc1ccccc1N1CCN(C(=O)Nc2cccc(Cl)c2)CC1	none
C=CCN(CC=C)Cc1c(C)[nH]c2c(C)c(C)ccc2c1=O	TRHR enhancer-1 44.5 | TRHR enhancer-2 inactive | TRHR agonist-2 inactive
CC1(C)Cc2c(sc(NC(=O)c3ccc4ncsc4c3)c2C(N)=O)C(C)(C)N1	TRHR enhancer-1 43.6 | TRHR enhancer-2 inactive | TRHR agonist-2 inactive
CCCN1CCN(C(=O)C2CCN(c3ncnc4c3nc3n4CCCCC3)CC2)CC1	none
COc1cc(CN2CCNC(=O)C2CC(=O)NC2CCCC2)cc(OC)c1 (configuration not stated)	TRHR enhancer-1 58 | TRHR enhancer-2 inactive | TRHR agonist-2 inactive
COc1ccc(C=O)cc1COc1ccccc1F	none
COc1ccc(N(CC(=O)Nc2cccc(C(C)=O)c2)S(C)(=O)=O)cc1OC	TRHR enhancer-1 52.8 | TRHR enhancer-2 inactive | TRHR agonist-2 inactive
Cn1c(N)c(C(=O)COC(=O)CCC2CCCCC2)c(=O)n(C)c1=O	TRHR enhancer-1 45.6 | TRHR enhancer-2 inactive | TRHR agonist-2 inactive

Bioassay records (PubChem BioAssay)
